Measured values reported in PubChem BioAssay AID2455 (National Center for Advancing Translational Sciences (NCATS), 2010).
The other results are listed elsewhere or left out. Inconclusive results are not listed. Calls of active or inactive are those of the source. The call rests on the fitted dose curve.

Each compound was assayed against Vitamin D3 receptor (Homo sapiens) (UniProt P11473) (assay: Vitamin D Receptor Selectivity Assay for Inhibitors of the Interaction of Thyroid Hormone Receptor and Steroid Receptor Coregulator 2). Conditions: VDR LBD/SRC2-3 peptide, fluorescence polarization, 3 h.
Excerpt: NIH Molecular Libraries Probe Production Network [MLPCN] NIH Chemical Genomics Center [NCGC] MLPCN Grant: DK058080 Assay Provider: R. Kip Guy, St. Jude Children's Research Hospital NCGC Assay Overview: Thyroid receptor (TR) regulates many homeostatic processes including basal metabolism, cardiovascular function, body weight, and lipid trafficking. TR modulators are potential therapeutics for obesity and hyperlipidemias but current thyroid analogs have undesirable side effects, particularly cardiac stimulation. This secondary assay characterized compounds identified in the qHTS for Inhibitors of the Interaction of Thyroid Hormone Receptor and Steroid Receptor Coregulator 2 (PubChem AID 1485) for selectivity against the vitamin D receptor (VDR). […] Small molecule inhibitors that block the interaction of VDR and SRC2-3 are detected by a decrease in fluorescence polarization. […] Quantification of the vitamin D receptor-coregulator interaction. […]
NCGC Assay Protocol Summary: Twenty uL/well 1 uM VDR and 5 nM Alexa Fluor 647 SRC2-3 peptide in buffer (25 mM PIPES, pH 6.75, 50 mM NaCl, 0.01% NP-40, 6 uM LG190178, and 4% DMSO) was dispensed into black solid 384-well plates (Costar 3710) using a Biomek FX (Beckman Coulter) liquid handling system. […] The plates were read by an Envision (Perkin Elmer) to detect fluorescence polarization of Alexa Fluor 647 (620 nm excitation and 688 nm emission).

Sequence of Vitamin D3 receptor (Homo sapiens) (P11473 whole entry, looked up, the tested form may be a part): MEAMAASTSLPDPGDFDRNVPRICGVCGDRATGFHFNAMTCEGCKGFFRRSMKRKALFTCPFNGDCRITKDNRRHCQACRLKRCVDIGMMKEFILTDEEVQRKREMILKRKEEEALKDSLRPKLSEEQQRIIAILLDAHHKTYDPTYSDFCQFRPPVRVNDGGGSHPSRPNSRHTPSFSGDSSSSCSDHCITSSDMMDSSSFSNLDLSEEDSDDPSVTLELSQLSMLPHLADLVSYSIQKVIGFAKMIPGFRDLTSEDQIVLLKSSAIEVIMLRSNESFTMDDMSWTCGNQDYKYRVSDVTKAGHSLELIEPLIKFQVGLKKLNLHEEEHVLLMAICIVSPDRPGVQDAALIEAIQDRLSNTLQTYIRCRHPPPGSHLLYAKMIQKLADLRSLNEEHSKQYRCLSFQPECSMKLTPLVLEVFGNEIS

| Structure (SMILES) | outcome |
| --- | --- |
| O=C(COC(=O)c1cccc([N+](=O)[O-])c1)NC1C2CC3CC(C2)CC1C3 (stereo unspecified) | inactive |
